In PubChem BioAssay (NCI):
Compounds without any hit were thinned out: in the full panel of roughly 83,000, 20% have a hit.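 Testing used 96-well plates and a 48-hour single-concentration exposure. Example: -40 means 40% of the starting cells died.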 Calls of active or inactive are those of the source. How the source made its calls: active means growth percent below 10; inactive means the rest.

Legend:
Test in all cases: NCI-60 one-dose screen, 48 h (100 = growth as untreated, 0 = no growth, -100 = all killed)
[1] = system: NCI-H23 lung; details: 10 µM unless noted
[2] = system: NCI-H226 lung; details: 10 µM unless noted
[3] = system: NCI-H322M lung; details: 10 µM unless noted
[4] = system: HOP-62 NSCLC; details: 10 µM unless noted
[5] = system: NCI-H460 lung; details: 10 µM unless noted
[6] = system: HOP-92 NSCLC; details: 10 µM unless noted
[7] = system: NCI-H522 lung; details: 10 µM unless noted
[8] = system: A549/ATCC NSCLC; details: 10 µM unless noted
[9] = system: 786-0 renal; details: 10 µM unless noted
[10] = system: COLO 205 colon; details: 10 µM unless noted
[11] = system: DU-145 prostate; details: 10 µM unless noted
[12] = system: K-562 leukemia; details: 10 µM unless noted
[13] = system: MALME-3M melanoma; details: 10 µM unless noted
[14] = system: MDA-MB-231 breast; details: 10 µM unless noted
[15] = system: RXF 393 renal; details: 10 µM unless noted
[16] = system: SF-268 CNS; details: 10 µM unless noted
[17] = system: SF-295 CNS; details: 10 µM unless noted
[18] = system: SF-539 CNS; details: 10 µM unless noted
[19] = system: M14 melanoma; details: 10 µM unless noted
[20] = system: UACC-257 melanoma; details: 10 µM

Measured: growth

Cc1oc2ncnc(Nc3ccccc3)c2c1C(=O)NCCO
inactive: [1] 92% | [2] 106% | [3] 108% | [4] 99% | [5] 98.6% | [6] 88.6% | [7] 96.6% | [8] 98.1% | [9] 98.7% | [10] 100% | [11] 105% | [12] 29.4% | [13] 107% | [14] 75% | [15] 104% | [16] 99.8% | [17] 100% | [18] 88.6% | [19] 106%

N#CC1=C(N)n2nc(-c3ccncc3)nc2NC1c1cccc2ccccc12 (stereo unspecified)
inactive: [1] 90.4% | [2] 78.3% | [3] 106% | [4] 88.2% | [5] 100% | [6] 40.4% | [7] 75.2% | [8] 92.4% | [9] 88% | [10] 106% | [11] 93.3% | [12] 80.9% | [13] 82% | [14] 77.6% | [15] 87.4% | [16] 94.5% | [17] 90.5% | [18] 88.2% | [19] 90.1%

O=S(=O)(NCCCNc1cc(-c2cn(-c3ccccc3)nc2-c2cccc(O)c2)ccn1)c1ccc(Br)cc1
active: [5] 5.69% | [6] -5.67% | [9] -9.38% | [10] -70.3% | [12] -21.3% | [13] -27.3% | [14] -20.7% | [15] 2.04% | [17] -55.2% | [19] 0.533%
inactive: [1] 25.2% | [2] 22.2% | [3] 20.7% | [4] 15.8% | [7] 25.6% | [8] 17.4% | [11] 31.3% | [16] 17.9% | [18] 18.9%

O=C(NCCc1c[nH]c2ccccc12)C1Cc2ccccc2CN1C(=O)c1ccco1 (stereo unspecified)
inactive: [1] 127% | [2] 106% | [3] 87.3% | [4] 94.6% | [5] 114% | [6] 29.9% | [7] 78.6% | [8] 97.7% | [9] 104% | [10] 134% | [11] 114% | [12] 71.5% | [13] 96.2% | [14] 96.2% | [15] 154% | [16] 111% | [17] 113% | [18] 103% | [19] 107%

O=C1NC(Cc2c[nH]c3ccccc23)C(=O)N1Cc1ccc(Cl)cc1 (stereo unspecified)
inactive: [1] 107% | [2] 95.5% | [3] 104% | [4] 103% | [5] 110% | [6] 85.8% | [7] 86.7% | [8] 105% | [9] 110% | [10] 96.9% | [11] 116% | [12] 83.9% | [13] 105% | [14] 101% | [15] 116% | [16] 106% | [17] 82.3% | [18] 106% | [19] 110%

O=C1OC(c2ccccc2)=N/C1=C\c1ccc([N+](=O)[O-])cc1
inactive: [1] 100% | [2] 93.6% | [3] 96.2% | [4] 90.1% | [5] 94.6% | [6] 87.1% | [7] 94.9% | [8] 120% | [9] 98.6% | [10] 109% | [11] 109% | [12] 112% | [13] 89% | [14] 94.1% | [15] 101% | [16] 101% | [17] 103% | [18] 99.2% | [19] 95.4%

C=C1C(=O)O[C@H]2[C@H]1CC/C(Cn1cc(-c3ccc(N)cc3)nn1)=C\CC[C@@]1(C)O[C@@H]21
inactive: [1] 22.3% | [3] 78.9% | [4] 51.4% | [5] 74% | [8] 48.6% | [16] 16.6% | [17] 67.6%
active: [2] -14.3% | [6] -44.3% | [7] -73.2% | [9] -61.3% | [10] -63.5% | [11] 4.28% | [12] 6.36% | [13] -23.1% | [14] 4.85% | [15] -67.1% | [18] -18.7% | [19] -18.2%

CCC(=O)Oc1ccc2c(c1)CC[C@@H]1[C@@H]2CC[C@]2(C)C[C@H](OC(=O)CC)C[C@@H]12
inactive: [1] 79.1% | [2] 99.9% | [3] 92.6% | [4] 64.1% | [5] 62.6% | [6] 62.8% | [7] 32.1% | [8] 71.5% | [9] 67.9% | [10] 118% | [11] 79.2% | [12] 29.4% | [13] 80.1% | [14] 71.4% | [15] 86.2% | [16] 80.1% | [17] 51.6% | [18] 76.6% | [19] 50.5%

Nc1nc(N)c2nc(CNc3ccc(C(=O)CC(CCC(=O)O)C(=O)O)cc3)cnc2n1 (stereo unspecified)
active: [6] -3.77% | [7] -9.57% | [8] 2.47%
inactive: [1] 31.4% | [2] 38.2% | [3] 47.5% | [4] 39.8% | [5] 19.8% | [9] 20.9% | [10] 66% | [11] 28.9% | [12] 58.3% | [13] 111% | [14] 101% | [15] 19.3% | [16] 29.7% | [17] 37.8% | [18] 20.5% | [19] 27.1%

CCN1C(=O)N[C@H]2[C@@H]3NC(=O)c4ccc(Cl)n4[C@@H]3C[C@]21O
inactive: [3] 11.7% | [15] 10.2%
active: [1] 6.06% | [2] 5.43% | [4] -4.56% | [5] 2.06% | [6] 3.95% | [7] -26.9% | [8] 9.08% | [9] -4.85% | [10] -29.5% | [11] 5.1% | [12] 3.13% | [13] -1.41% | [14] -3.51% | [16] 5.4% | [17] 0.996% | [18] -33.5% | [19] -21.3%

O=C1Nc2cc(Cl)ccc2/C1=C/c1ccc(N2CCOCC2)s1
inactive: [1] 109% | [2] 92.9% | [3] 101% | [4] 99.4% | [5] 112% | [6] 89.4% | [7] 101% | [8] 103% | [9] 88.5% | [10] 95.1% | [11] 110% | [12] 98.5% | [13] 96.5% | [14] 99% | [15] 93.9% | [16] 114% | [17] 86.8% | [18] 92.3% | [19] 111%

CCCCCCC[C@@H](O)CC(=O)N[C@H](CCCCN)C(=O)N[C@H](Cc1c[nH]c2ccccc12)C(=O)NC(CCCCN)C(=O)N[C@H](CC(C)C)C(=O)N[C@H](Cc1ccccc1)C(=O)N[C@H](CCCCN)C(=O)N[C@H](CCCCN)C(=O)N[C@H](CC(C)C)C(=O)N1CCCC1C(=O)N[C@H](CCCCN)C(=O)N[C@H](Cc1ccccc1)C(=O)N[C@H](CC(C)C)C(=O)N[C@H](Cc1c[nH]cn1)C(=O)N[C@H](CC(C)C)C(=O)N[C@H](C)C(=O)N[C@H](CCCCN)C(=O)N[C@H](CCCCN)C(=O)N[C@H](Cc1ccccc1)C(=O)O (stereo partly specified)
active: [1] -41.6% | [2] -21.3% | [3] -71.9% | [4] -59% | [5] -25.4% | [6] -54.4% | [7] -48.8% | [8] -47.3% | [9] -34.4% | [10] -47.6% | [11] -77.2% | [12] -33.3% | [13] -2.57% | [14] -71.4% | [15] -39% | [16] -54.2% | [17] -60.8% | [18] -30.8% | [20] -64.9% | [19] -43.4%

COc1cc(-n2nc(C(=O)Nc3ccc(C(=O)O)cc3)nc2-c2ccccc2)cc(OC)c1OC
inactive: [1] 97.4% | [2] 103% | [3] 24.5% | [4] 85.1% | [5] 115% | [6] 83.5% | [7] 55.9% | [8] 74.7% | [9] 92.1% | [10] 104% | [11] 70.6% | [12] 100% | [13] 94.2% | [14] 99% | [15] 106% | [16] 92% | [17] 103% | [18] 106% | [19] 100%

Cc1cc2c(C(C)C)c(O)c(O)c(C=NCCCCCCC(=O)O)c2c(O)c1-c1c(C)cc2c(C(C)C)c(O)c(O)c(C=NCCCCCCC(=O)O)c2c1O
inactive: [1] 21.8% | [2] 74.7% | [3] 38.9% | [4] 39.3% | [5] 13.1% | [6] 13.8% | [8] 30.7% | [9] 38.2% | [10] 14.6% | [11] 51.3% | [12] 12.6% | [13] 62.8% | [14] 39.2% | [15] 34.2% | [16] 36.2% | [17] 11.9% | [18] 23.1% | [19] 37%
active: [7] 9.55%

O=C(CNC(=O)c1cccc2ccccc12)Nc1ccccc1Oc1ccccc1
active: [5] -2.87% | [6] -1.24% | [7] -10.5% | [8] 9.48% | [10] -8.22% | [11] 3.85% | [12] 7.84% | [18] 1.63%
inactive: [1] 20.9% | [2] 49.2% | [3] 41.8% | [4] 24.6% | [9] 16.3% | [13] 71.8% | [14] 15% | [15] 31.1% | [16] 18.1% | [17] 13.6% | [19] 17.2%
